# Laboratory results taken from article PMC5700166.
# Where a chain is given by its changes, count along the chain named.
# How the values were obtained:
# Experiment in all cases: protein-binding microarray (PBM); PBM: ~300 nM protein, 6 mM HEPES pH 7.8, 80 mM KCl, 0.5 mM EDTA, 0.5 mM EGTA, 6% glycerol, 35 ng/ul poly-dIdC, 1% milk, 1 h, room temperature; Ap Aiptasia and Nv Nematostella (sea anemones) / Co Capsaspora / Aq Amphimedon (sponge) / Dm Drosophila / Hu human; RHD is the Rel homology domain; high values mean tight binding
# Conditions in all cases: dsDNA, one strand shown
# GST-Hu-p50 = GST-Hu-p50 (Homo sapiens, UniProt P19838 7-356)
# Chain of GST-Hu-p50 (P19838 7-356): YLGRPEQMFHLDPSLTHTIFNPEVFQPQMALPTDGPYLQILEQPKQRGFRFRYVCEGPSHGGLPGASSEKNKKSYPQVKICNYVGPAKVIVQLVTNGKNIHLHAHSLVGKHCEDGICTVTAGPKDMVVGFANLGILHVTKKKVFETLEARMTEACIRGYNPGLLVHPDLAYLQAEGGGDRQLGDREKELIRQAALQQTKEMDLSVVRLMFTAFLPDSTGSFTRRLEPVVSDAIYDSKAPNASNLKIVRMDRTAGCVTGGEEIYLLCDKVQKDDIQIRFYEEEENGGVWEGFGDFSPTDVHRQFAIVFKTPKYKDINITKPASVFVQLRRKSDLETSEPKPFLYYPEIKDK
# [1] = biological target: T1, GST-Nv-NF-kB (Cys allele) (Nematostella vectensis, UniProt E5G601 2-411)
# T1 sequence: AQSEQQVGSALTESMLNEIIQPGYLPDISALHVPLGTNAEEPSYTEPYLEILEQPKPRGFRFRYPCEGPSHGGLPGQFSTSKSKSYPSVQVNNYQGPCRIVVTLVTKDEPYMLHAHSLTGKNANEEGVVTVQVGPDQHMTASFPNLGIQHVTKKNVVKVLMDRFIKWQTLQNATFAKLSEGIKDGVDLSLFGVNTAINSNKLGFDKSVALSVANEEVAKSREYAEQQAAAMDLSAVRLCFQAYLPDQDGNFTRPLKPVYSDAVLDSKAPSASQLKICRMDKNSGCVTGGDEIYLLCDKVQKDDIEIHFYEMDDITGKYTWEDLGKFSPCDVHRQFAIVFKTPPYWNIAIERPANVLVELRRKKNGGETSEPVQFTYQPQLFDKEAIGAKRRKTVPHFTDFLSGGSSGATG
# [2] = biological target: T2, GST-Nv-NF-kB (Ser allele) (Nematostella vectensis, UniProt A7UNT2 2-411)
# T2 sequence: T1 sequence with Q21R, C66S, S207N, E215Q, V217A, E225K, A268E, D399E
# GST-Dm-Relish = biological target: T3, GST-Dm-Relish (Drosophila melanogaster, UniProt Q94527 99-473)
# T3 sequence: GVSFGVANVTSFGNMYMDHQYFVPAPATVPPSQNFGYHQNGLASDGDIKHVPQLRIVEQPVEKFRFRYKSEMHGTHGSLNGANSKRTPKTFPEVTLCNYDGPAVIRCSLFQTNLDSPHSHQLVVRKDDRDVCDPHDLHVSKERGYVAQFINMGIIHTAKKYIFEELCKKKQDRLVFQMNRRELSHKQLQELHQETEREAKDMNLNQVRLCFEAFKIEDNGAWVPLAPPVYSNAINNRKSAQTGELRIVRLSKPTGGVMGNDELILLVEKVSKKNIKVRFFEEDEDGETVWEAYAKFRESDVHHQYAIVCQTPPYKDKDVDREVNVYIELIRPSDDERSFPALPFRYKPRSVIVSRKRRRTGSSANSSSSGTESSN
# GST-Co-NF-kB = biological target: T4, GST-Co-NF-kB (Capsaspora owczarzaki, UniProt F1ARL5 200-546)
# T4 sequence: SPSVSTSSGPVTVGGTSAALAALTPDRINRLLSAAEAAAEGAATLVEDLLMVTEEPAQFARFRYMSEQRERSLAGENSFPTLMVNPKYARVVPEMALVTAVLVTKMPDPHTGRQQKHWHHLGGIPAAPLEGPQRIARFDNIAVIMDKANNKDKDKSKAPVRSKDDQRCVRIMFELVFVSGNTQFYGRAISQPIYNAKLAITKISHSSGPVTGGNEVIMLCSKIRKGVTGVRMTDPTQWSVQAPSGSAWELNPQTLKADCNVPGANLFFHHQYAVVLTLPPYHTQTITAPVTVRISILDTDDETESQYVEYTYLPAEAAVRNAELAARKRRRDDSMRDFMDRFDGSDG
# GST-Ap-NF-kB RHD = biological target: T5, GST-Ap-NF-kB RHD (Exaiptasia pallida (Aiptasia), UniProt A0A913YAJ5 2-422)
# T5 sequence: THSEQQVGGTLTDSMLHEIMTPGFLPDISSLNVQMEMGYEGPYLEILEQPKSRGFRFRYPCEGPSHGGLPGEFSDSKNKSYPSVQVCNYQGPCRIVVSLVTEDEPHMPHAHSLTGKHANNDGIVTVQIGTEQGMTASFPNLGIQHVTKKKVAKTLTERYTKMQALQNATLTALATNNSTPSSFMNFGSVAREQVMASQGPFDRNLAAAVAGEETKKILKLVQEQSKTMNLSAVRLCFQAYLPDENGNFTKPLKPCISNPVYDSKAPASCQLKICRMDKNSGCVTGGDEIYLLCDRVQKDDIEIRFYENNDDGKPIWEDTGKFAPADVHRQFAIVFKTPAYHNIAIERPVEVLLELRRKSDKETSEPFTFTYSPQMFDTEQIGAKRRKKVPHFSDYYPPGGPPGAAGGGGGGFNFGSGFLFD
# GST-Aq-NF-kB = biological target: T6, GST-Aq-NF-kB (Amphimedon queenslandica, UniProt A9Y5G7 2-389)
# T6 sequence: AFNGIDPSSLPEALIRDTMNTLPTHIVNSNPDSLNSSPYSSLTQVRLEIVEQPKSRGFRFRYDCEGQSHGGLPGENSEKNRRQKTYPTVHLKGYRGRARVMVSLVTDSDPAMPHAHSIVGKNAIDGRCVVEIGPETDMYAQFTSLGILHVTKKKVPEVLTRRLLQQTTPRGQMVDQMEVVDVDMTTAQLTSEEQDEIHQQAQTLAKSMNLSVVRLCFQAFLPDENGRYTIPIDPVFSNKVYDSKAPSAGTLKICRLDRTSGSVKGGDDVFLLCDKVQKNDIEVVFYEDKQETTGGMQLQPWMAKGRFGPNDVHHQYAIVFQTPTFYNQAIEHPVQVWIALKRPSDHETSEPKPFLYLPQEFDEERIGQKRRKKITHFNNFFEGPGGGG
sequence,measurement,setting,value
CCGATTAACATCAGCAAATTTCCTGATGTTAATCGGGTCTTGATTCGCTTGACGCTGCTG,binding signal,GST-Hu-p50,1.07 z-score
CCGATTAACATCACCAGGTTAGGTGATGTTAATCGGGTCTTGATTCGCTTGACGCTGCTG,binding signal,[1],1.1 z-score
same,binding signal,[2],1.85 z-score
same,binding signal,GST-Dm-Relish,1.36 z-score
same,binding signal,GST-Hu-p50,3.09 z-score
CCGATTAACATCACGGGCAGTGGTGATGTTAATCGGGTCTTGATTCGCTTGACGCTGCTG,binding signal,GST-Co-NF-kB,1.25 z-score
same,binding signal,GST-Dm-Relish,1.02 z-score
same,binding signal,GST-Hu-p50,1.37 z-score
CCGATTAACATCACAGCGTGAGGTGATGTTAATCGGGTCTTGATTCGCTTGACGCTGCTG,binding signal,GST-Dm-Relish,1.34 z-score
same,binding signal,GST-Hu-p50,1.16 z-score
CCGATTAACATCATGTTTGCGGGTGATGTTAATCGGGTCTTGATTCGCTTGACGCTGCTG,binding signal,GST-Ap-NF-kB RHD,1.22 z-score
same,binding signal,GST-Co-NF-kB,1.02 z-score
same,binding signal,GST-Hu-p50,1.53 z-score
CCGATTAACATCATCCCTTGTCATGATGTTAATCGGGTCTTGATTCGCTTGACGCTGCTG,binding signal,GST-Ap-NF-kB RHD,1.2 z-score
CCGATTAACATCAGGATTTACCATGATGTTAATCGGGTCTTGATTCGCTTGACGCTGCTG,binding signal,GST-Dm-Relish,3.08 z-score
same,binding signal,GST-Aq-NF-kB,1.48 z-score
CCGATTAACATCACCCCGCATGCTGATGTTAATCGGGTCTTGATTCGCTTGACGCTGCTG,binding signal,GST-Ap-NF-kB RHD,1.75 z-score
same,binding signal,GST-Co-NF-kB,1.97 z-score
same,binding signal,GST-Hu-p50,1.34 z-score
CCGATTAACATCACCTGAACTATTGATGTTAATCGGGTCTTGATTCGCTTGACGCTGCTG,binding signal,GST-Hu-p50,1.45 z-score
CCGATTAACATCAGGAAATTGCCTGATGTTAATCGGGTCTTGATTCGCTTGACGCTGCTG,binding signal,[1],1.05 z-score
same,binding signal,GST-Hu-p50,1.3 z-score
CCGATTAACATCACCGAAATTCCTGATGTTAATCGGGTCTTGATTCGCTTGACGCTGCTG,binding signal,[2],1.53 z-score
same,binding signal,GST-Dm-Relish,1.25 z-score
same,binding signal,GST-Hu-p50,2.52 z-score
CCGATTAACATCATGATATCCGGTGATGTTAATCGGGTCTTGATTCGCTTGACGCTGCTG,binding signal,GST-Dm-Relish,1.07 z-score
same,binding signal,GST-Hu-p50,1.11 z-score
CCGATTAACATCAAGATTAGGGATGATGTTAATCGGGTCTTGATTCGCTTGACGCTGCTG,binding signal,GST-Ap-NF-kB RHD,1.31 z-score
CCGATTAACATCACACCCGCAACTGATGTTAATCGGGTCTTGATTCGCTTGACGCTGCTG,binding signal,GST-Co-NF-kB,1.54 z-score
CCGATTAACATCAAGGGGGGGGATGATGTTAATCGGGTCTTGATTCGCTTGACGCTGCTG,binding signal,GST-Ap-NF-kB RHD,7.71 z-score
same,binding signal,GST-Co-NF-kB,7.64 z-score
same,binding signal,GST-Dm-Relish,5.31 z-score
CCGATTAACATCACACTGTTCAGTGATGTTAATCGGGTCTTGATTCGCTTGACGCTGCTG,binding signal,[2],1.06 z-score
CCGATTAACATCAGATAGGTACTTGATGTTAATCGGGTCTTGATTCGCTTGACGCTGCTG,binding signal,[2],2.46 z-score
CCGATTAACATCAAGGGGGGATATGATGTTAATCGGGTCTTGATTCGCTTGACGCTGCTG,binding signal,GST-Ap-NF-kB RHD,5.79 z-score
same,binding signal,[1],4.88 z-score
same,binding signal,GST-Co-NF-kB,6.15 z-score
same,binding signal,GST-Dm-Relish,4.29 z-score
CCGATTAACATCAACCCCAGCTCTGATGTTAATCGGGTCTTGATTCGCTTGACGCTGCTG,binding signal,GST-Ap-NF-kB RHD,1.01 z-score
same,binding signal,[1],1.21 z-score
same,binding signal,GST-Co-NF-kB,1.8 z-score
same,binding signal,GST-Dm-Relish,1.14 z-score
CCGATTAACATCAATTTGGGAAATGATGTTAATCGGGTCTTGATTCGCTTGACGCTGCTG,binding signal,[1],2.58 z-score
same,binding signal,GST-Co-NF-kB,1.92 z-score
CCGATTAACATCACCCGGCGCAGTGATGTTAATCGGGTCTTGATTCGCTTGACGCTGCTG,binding signal,GST-Ap-NF-kB RHD,1.17 z-score
same,binding signal,GST-Co-NF-kB,2.3 z-score
CCGATTAACATCAAGGGGGGGGGTGATGTTAATCGGGTCTTGATTCGCTTGACGCTGCTG,binding signal,GST-Ap-NF-kB RHD,5.14 z-score
same,binding signal,GST-Co-NF-kB,7.25 z-score
same,binding signal,GST-Dm-Relish,5.34 z-score
CCGATTAACATCACCCGCGCTCATGATGTTAATCGGGTCTTGATTCGCTTGACGCTGCTG,binding signal,GST-Ap-NF-kB RHD,1.32 z-score
same,binding signal,GST-Dm-Relish,1.06 z-score
